Screens from PubChem BioAssay.
Shiga inhibitor = blocks Shiga toxin action in Vero cells. 9.2% of 290,000 active. Vero cells, Shiga toxin protein synthesis inhibition reporter. inhibition, % at 38.7 µM. AID 2315; in the data active = inhibition mostly above about 28%, no sharp cut-off; inactive = mostly below about 43%; note: 0% is about no effect
Pf growth 48h = inhibits P. falciparum growth in the first generation, 48 h; P. falciparum luciferase growth in erythrocytes, 48 h; Potency, µM (series often up to 28.7 µM), inactives show top-dose activity change, negative = inhibition, hits mostly inhibitors; 5.9% of 310,000 active; note: potency is the fitted concentration of half-maximal effect; % is set by controls: 0 for no effect and ±100 for the full control effect
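Read-out is firefly luciferase luminescence from an integrated reporter in P. falciparum, so falling signal marks reduced parasite growth. Infected erythrocytes were at 2% hematocrit and 0.1% parasitemia (final) in Albumax-supplemented RPMI 1640.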
NS1 inh = blocks influenza NS1 protein function | Potency, µM (doses to about 46.1 µM), for the others: top-dose activity, positive = more growth | 0.4% of 270,000 active | AID 2326; calls by dose curve; note: potency is the fitted concentration of half-maximal effect; actives are rising curves; nearly all actives have a fitted effect of over 50% in size
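OD600 was taken as the measure of yeast growth restored by compound in an NS1-expressing S. cerevisiae strain. Cells had been washed out of glucose medium and diluted 1:100 into galactose -URA medium, pH 6.0.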
Cycloheximide cs = affects cycloheximide protein synthesis inhibition readout, counter-screen. 12% of 300,000 active. cell reporter, cycloheximide protein synthesis inhibition counterscreen. max response, %; in the data active = max response mostly above about 13%, no sharp cut-off; inactive = mostly below about 14%; note: read at 38.3 µM for the half of the compounds with a filed dose; 0% is about no effect
Pf growth 96h = inhibits malaria parasite growth, 96 h; P. falciparum luciferase reporter growth, 96 h; Potency, µM (series often up to 28.7 µM), for inactives: at the top dose activity change, negative = inhibition, actives largely listed as inhibitors; 6.9% of 320,000 active; AID 504834; note: potency is the fitted concentration of half-maximal effect; % is set by controls: 0 for no effect and ±100 for the full control effect
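P. falciparum expressing integrated firefly luciferase grown in erythrocytes (2% hematocrit, 0.05% parasitemia final) with compounds for 96 hours at 37 C, 5% CO2. Growth inhibition read as loss of luminescence after adding luciferase detection reagent.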
FBPA Giardia inh = Giardia lamblia aldolase inhibition; A8B2U2; purified Giardia FBPA; Potency, µM (highest dose often 59.6 µM), for the others: top-dose activity, negative = inhibition, actives largely listed as inhibitors; 0.71% of 290,000 active; note: potency is the fitted concentration of half-maximal effect; % is set by controls: 0 for no effect and ±100 for the full control effect; nearly all actives have a fitted effect of over 55% in size
Target sequence (A8B2U2 whole entry, looked up): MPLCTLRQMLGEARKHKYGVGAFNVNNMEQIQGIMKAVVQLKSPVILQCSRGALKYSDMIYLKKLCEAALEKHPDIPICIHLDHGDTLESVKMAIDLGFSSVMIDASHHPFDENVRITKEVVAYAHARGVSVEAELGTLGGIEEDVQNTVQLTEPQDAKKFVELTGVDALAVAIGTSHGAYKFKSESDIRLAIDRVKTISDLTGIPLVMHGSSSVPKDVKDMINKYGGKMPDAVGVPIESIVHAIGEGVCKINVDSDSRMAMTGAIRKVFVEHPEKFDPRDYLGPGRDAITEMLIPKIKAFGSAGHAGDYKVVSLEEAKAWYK
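40 nM FBPA preincubated 10 min at RT with compound (up to 57.5 uM final), then substrate plus GAPDH/TPI/NAD/arsenate coupling and diaphorase/resazurin added. Fluorescence read after 20 min at RT, 525/598 nm.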
An asterisk follows results filed as active; ? = inconclusive; / = no result shown; + = active, no number. Only some compounds are listed: those with a hit (about 21% of all), similar ones and a draw of the others. Unless noted, calls come from the whole dose curve; as a rule, active = well fitted curve in the direction sought with a large enough effect; inconclusive = small, poorly fitted or top-dose-only effect, or another doubt; inactive = no such curve, though single readings can be large; an effect the other way counts as inactive or inconclusive.

SMILES | Shiga inhibitor | Pf growth 48h | NS1 inh | Cycloheximide cs | Pf growth 96h | FBPA Giardia inh
CCCn1c(/C=C/c2ccco2)nc2ccccc21 | 7 | 19% | 17% | 12 | ? | -16%
CCOc1ccc(-c2nc(N)ncc2Oc2cccc(OC)c2)c(O)c1 | -10 | / | -3% | 2 | ? | -11%
Cc1cn2nc(N)c3ccccc3c2n1 | 29 | 8% | -4% | 19* | 92% | 3%
Cc1ccc(NC(=O)c2ccc(OC(=O)c3cc4ccccc4o3)cc2)cc1 | 81* | 204% | 1% | 40* | / | 5%
COC(=O)Nc1ccc(OCC(=O)N2CCOCC2)cc1 | 9 | -11% | 0% | -1 | -11% | 4%
O=C(O)c1ccccc1C(=O)c1ccc(Cl)cc1 | -4 | 30% | 4% | -1 | 24% | 6%
CC(=O)Nc1cccc(/C(C)=N/NC(=O)c2ccc(NS(=O)(=O)c3cccs3)cc2)c1 | 14 | 22% | 11% | -2 | 23% | 3%
O=c1ccc2cc(S(=O)(=O)Nc3ccc(Br)cc3)ccc2o1 | -11 | 3% | -8% | -2 | ? | 4%
CCSC1=N/C(=C\c2ccccc2)C(=O)N1c1ccc(OC)cc1 | 12 | ? | / | -5 | ? | 6%
CC(C)(C)n1ncc2c(=O)n(CC(=O)NCCc3ccccc3)cnc21 | 61* | 35% | -1% | 21* | 96% | 0%
C=CCOc1c(Cl)cc(CNc2ccc(N(C)C)cc2)cc1OC | 85 | ? | 28% | 42* | ? | 4.5µM*
O=C(NCCC1CCCCN1S(=O)(=O)c1ccccc1)C(=O)NCc1ccccc1 (centres undefined) | / | -21% | / | / | 17µM* | /
Cc1cccc(NC(=O)CSc2nc3ccccc3nc2N2CCCC2)c1 | 15 | ? | 20% | 10 | 32% | 4%
Cc1ccc2[nH]c(=O)c(-c3nc4ccccn4c3NCc3ccco3)cc2c1 | 33 | 33% | 1% | 30 | 4.7µM* | -8%
COc1ccc(N/C=C\C(=O)c2ccc(Br)cc2)cc1OC | 27 | 71% | -12% | 28* | 1.9µM* | 1%
COc1ccccc1-c1cc(C(=O)N2CCN(c3ccc(F)cc3)CC2)no1 | 36 | 35% | -5% | 1 | 8.3µM* | -2%
COc1ccc(-n2c(SCC#N)nc3c(sc(=S)n3-c3ccccc3)c2=O)c(OC)c1 | -7 | -28% | 14% | 11 | 16% | 2%
O=C(O)Cc1ccc(C(=O)CSc2ccccc2)s1 | 30 | 33% | 0% | -2 | 58% | 17%
COc1ccc(-c2nnc(SCC(=O)Nc3ccccc3OC)o2)cc1 | 58* | 175% | -21% | 25* | ? | 4%
COc1ccc(C(=O)N2CCC3(CC2)CCN(c2ccncc2)CC3)cc1 | / | / | / | / | / | 4%
Cc1nn(-c2ccccc2)c(N2CCCC2)c1/C=N/NC(=O)C1CC1 | -9 | 10µM* | -4% | 3 | 12µM* | -16%
O=C(Nc1ccc(F)cc1)Nc1nnc(Cc2ccccc2)s1 | / | ? | 15% | 3 | 4.7µM* | 16%
CCOC(=O)N1CCN(C(=O)CCSc2ccccc2)CC1 | 85* | 112% | -9% | 54* | 15% | 1%
O=c1c(C(c2ccccc2)c2c(O)nc3n(c2=O)CCS3)c(O)nc2n1CCS2 | -4 | -4% | 15% | -3 | -16% | 1%
O=C(O)c1cccnc1SC1CC(=O)N(c2ccccc2)C1=O (centres undefined) | -3 | ? | 2% | -3 | 1% | 1%
SMILES | Shiga inhibitor | Pf growth 48h | NS1 inh | Cycloheximide cs | Pf growth 96h | FBPA Giardia inh
CCOC(=O)c1c(C)[nH]c(C(=O)OCC(=O)c2ccccc2)c1C | / | 16% | / | / | 23% | /
CCCCCN(C(=O)CCC(=O)OCC(=O)c1ccc(CCC)cc1)c1c(N)n(CCCC)c(=O)[nH]c1=O | / | -10% | / | / | -25% | /
Cc1ccc(S(=O)(=O)N2CCC(C(=O)NCCN3CCCCCC3)CC2)cc1 | 9 | 12µM* | -9% | -2 | -3% | 5%
O=C(N/N=C/c1cccc(F)c1)c1c(O)c2c([nH]c1=O)CCCC2 | 36* | 84% | 21% | 26* | 86% | 8%
CC(=O)Nc1sc2c(c1C#N)CCCC2 | 1 | 6% | -17% | 4 | ? | 1%
CCN(C(=O)COC(=O)CSc1ccc(C(N)=O)cc1[N+](=O)[O-])C1CCCCC1 | -3 | 10% | 0% | -3 | 2% | 4%
COc1ccc(CNC(=O)Cn2cc3c(n2)CCCCC3)cc1 | 16 | 18% | -6% | 3 | -21% | 0%
O=C(Nc1nccs1)c1ccc(-c2ccc(F)c(Cl)c2)o1 | 102* | ? | -2% | 45* | 4% | /
CC(C)c1ccc(NC2CCCN(C(=O)c3ccoc3)C2)cc1 (centres undefined) | 32* | 0% | -6% | 24 | 0% | -6%
COc1ccc(NC(=O)Cn2nc(C(=O)O)c3ccccc3c2=O)cc1OC | -3 | 35% | 12% | -3 | 33% | 5%
